aSyn 5UTR act – Activators working through SNCA 5'UTR binding (MLPCN); alpha-synuclein 5'UTR reporter, activators screen; activity score, % (tested at 7.5 µM), hits read low; 7.1% of 300,000 active; in the data active means activity score below about -60%
* hit, by the source's call. The list is a sample of the results.

SMILES	aSyn 5UTR act
CCn1c(NC(=O)c2cccs2)nc2ccccc21	-89.3*
COc1ccc(-c2csc(N(C)C(=O)c3ccco3)n2)cc1	-181.8*
CCn1c(SCC(=O)Nc2ccc(C(C)=O)cc2)nc2nc3c(cc2c1=O)COC(C)(C)C3	-83.1*
Cc1nn(C)c(C)c1S(=O)(=O)N1CCC(C(=O)Nc2ccc3c(c2)OCCO3)CC1	-110.8*
COc1ccc(N/C(C)=C/C(=S)Nc2ccccc2)cc1	-74.6*
Cc1ccc(C(=O)c2c3ccc([N+](=O)[O-])cc3[n+]([O-])n2CCCN)cc1	63.3
COc1ccccc1OCC(=O)NC1CCCCCC1	-76.4*
N/C(=N\OC(=O)C12CC3CC(CC(C3)C1)C2)c1ccccc1	-134.2*
Cc1ccccc1NC(=O)CSC1=C(C#N)C(c2ccsc2)CC(=O)N1 (centres undefined)	-83.8*
CN1CCN(C(=O)/C=C/c2ccc([N+](=O)[O-])o2)CC1	-82.6*
N#Cc1c(/N=C/c2cccs2)sc2c1CCC2	-87.9*
Cc1ccc(-c2nc(-c3ccccn3)no2)cc1Cl	103.8
COc1cccc(C(=O)Oc2c(CN3CCOCC3)cc(Cl)c3cccnc23)c1	88.7
COc1cccc(-c2ccc3c(N)c(C(=O)NC4CC4)sc3n2)c1	-76.4*
Cc1ccc(OCCNC(=O)c2ccc3c(c2)OCO3)cc1	-61.6*
Cc1ccc(NC(=O)c2ccc3c(c2)OCCO3)cc1C	74.2
CCCOc1ccc(-c2cn3ccccc3n2)cc1[N+](=O)[O-]	-113.8*
COC(=O)c1c(C)[nH]c(C(=O)/C=C/c2ccccc2Cl)c1C	-301.8*
S=C(Nc1cccnc1)Nc1cccc2cnccc12	66.0
C/C(=N\NC(=O)C1CCCN(S(=O)(=O)c2ccccc2)C1)c1ccccn1 (centres undefined)	66.7
COc1ccccc1N1CCN(c2ccc(-c3ccccc3)nn2)CC1	79.0
COc1cc(/C=N/NS(=O)(=O)c2ccc3ccccc3c2)ccc1OCc1ccc(C(=O)O)cc1	84.3
COc1ccc(C(=O)N[C@H](C(=O)Nc2nc3ccccc3[nH]2)C(C)C)cc1	106.1
Clc1ccc(-c2nnc(CCc3ccccc3)o2)c(Cl)c1	-155.4*
Oc1c(N=Nc2ccccc2)sc2ccccc12	-191.6*
SMILES	aSyn 5UTR act
COc1ccc(N(Cc2cc3cc(OC)ccc3[nH]c2=O)S(=O)(=O)c2ccc(NC(C)=O)cc2)cc1	93.3
CCc1ccc(C(=O)COC(=O)c2ccc(-c3nnc(-c4ccccc4)o3)cc2)cc1	-161.2*
c1cnc2c(c1)ccc1cccnc12	84.9
CSc1nc(-c2ccc(Cl)cc2)nn1C(=O)c1ccco1	-107.2*
O=C(Nc1nccs1)c1ccc(Br)cc1	-160.8*
COc1nn(-c2ccccc2)c(=O)c(Cl)c1Cl	-347.4*
Cc1nc2cc(NC(=O)Nc3nccs3)ccc2n1C	-99.3*
COCCn1c(/C=C/c2ccccc2)nc2ccccc21	-156.2*
COc1ccc(Cc2nc3ccc(C(=O)N4CCCC4)cc3o2)cc1	-155.1*
O=C(N/N=C(\c1ccccc1)c1cccnc1)c1cccc(F)c1	80.4
C=CCNc1nc(-c2ccc(OC)cc2OC)cs1	-320.6*
Cc1cccc(C)c1NC(=O)COC(=O)c1cccc2c1C(=O)c1ccccc1C2=O	67.9
CC1CCN(c2c(NCc3ccc(C(=O)N4CCc5ccccc54)cc3)c(=O)c2=O)CC1	88.0
CCNC(=O)C(=O)Nc1ccc(OC)c(Cl)c1	-83.4*
CCc1cc2c(=O)c(-c3nc4ccccc4[nH]3)coc2cc1OC(=O)N1CCOCC1	-75.3*
Cc1ccc(C)c(NC(=O)Nc2ccc3c(c2)OCO3)c1	-73.5*
O=S(=O)(c1ccc(NC(=S)Nc2ccc3c(c2)OCO3)cc1)N1CCOCC1	-227.0*
CCCOc1ccc(/C=N/Nc2ccccc2[N+](=O)[O-])c(OCCC)c1	-133.3*
Cc1cccc(NC(=O)c2cnc3sccn3c2=O)n1	-115.5*
CCOc1ccccc1C1N=C(c2ccc(OC)cc2)CC(c2ccccc2O)N1 (centres undefined)	-233.8*
NC(=O)c1ccsc1NC(=O)c1coc2ccccc2c1=O	-156.2*
COC(=O)C1C(=O)C=C(Nc2ccc(F)cc2F)CC1c1ccccc1 (centres undefined)	-113.5*
CC(C)C(C(=O)Nc1nccs1)c1ccc(Cl)cc1 (centres undefined)	58.4
COc1ccc(C2CC(c3cccs3)=NN2S(C)(=O)=O)cc1 (centres undefined)	-84.7*
CCCOc1ncnc2c1[nH]c1ccc(C)cc12	-92.2*
SMILES	aSyn 5UTR act
CC(C)CNC(=O)C1CCN(Cc2ccc(OCc3ccccc3)cc2)CC1	-95.0*
O=S(=O)(Nc1cccc(-c2ccc(N3CCCCCC3)nn2)c1)c1ccccc1F	-127.7*
Oc1ccc(/C=N/Nc2ccc3ccccc3c2)c(O)c1	-134.5*
CCC(=O)N1N=C(c2c(-c3ccccc3)c3cc(Cl)ccc3[nH]c2=O)CC1c1ccco1 (centres undefined)	42.5
Cc1cc(C(=O)OC(C(=O)Nc2ccc(C)c(Cl)c2)c2ccccc2)c(C)o1 (centres undefined)	-68.1*
O=C1CCCc2nc3c(cc21)C(O)Oc1c-3ccc2ccccc12 (centres undefined)	-117.7*
COC(=O)c1c(-c2ccc(Br)cc2)noc1N	-65.0*
Cc1nc2nc(NC(=O)c3ccco3)nn2c(C)c1Cl	-94.5*
COc1ccc(NC2=C(Cl)C(=O)N(CCc3ccccc3)C2=O)c(OC)c1	-177.3*
O=C(CCNC(=O)c1ccccc1Cl)Nc1nc2ccccc2s1	-83.3*
COc1cc(/C=N/N2CCN(C3c4ccccc4-c4ccccc43)CC2)ccc1O	-63.4*
Cc1nc(-c2ccccc2)sc1C(=O)Nc1ccccc1F	-66.4*
COC(=O)c1ccc(COC(=O)c2ccc(SC)cc2OC)cc1	-115.0*
COc1ccc(C/C(C)=N/NC(=S)Nc2ccccc2F)cc1	-151.8*
O=C(CSc1nnc2ccccn12)Nc1cccc(-c2nc3ccccc3s2)c1	-134.4*
COCCCNC(=S)Nc1ccc2c(c1)OCCO2	-115.8*
Cc1ccn2cc(-c3cccc(NC(=O)c4cccs4)c3)nc2c1	-85.2*
N#Cc1ccsc1NC(=O)COc1ccc(-c2nnco2)cc1	-95.8*
O=C(/C=C/c1ccc(S(=O)(=O)NCc2ccco2)cc1)NCc1ccccc1Cl	-72.3*
Cc1ccc(S(=O)c2snnc2C)cc1 (centres undefined)	-66.0*
CC1CCN(C(=O)COC(=O)c2n[nH]c3ccccc23)CC1	-144.3*
O=C1COc2ccc(C(=O)/C=C/c3ccccc3)cc2N1	-113.5*
COc1ccc2nc(C)cc(N/N=C/c3ccc(F)cc3)c2c1	92.6
Cc1ccc(NC(=O)CC2COc3ccccc3O2)cc1 (centres undefined)	-88.6*
O=[N+]([O-])c1cccc2ccc(/C=C/c3ccc(Cl)cc3)nc12	-149.3*
SMILES	aSyn 5UTR act
COC(=O)c1ccsc1NC(=O)CCc1ccccc1	-109.1*
CCCCN(C)S(=O)(=O)c1ccc(C(=O)N(CCN(C)C)c2nc3ccc(C)cc3s2)cc1	-74.4*
CCOCC(=O)Nc1nc2ccc(OCC)cc2s1	-73.2*
Cc1ccc(C(=O)N/N=C\c2ccccc2[N+](=O)[O-])cn1	-111.1*
CN1CCN(CCOc2ccc(-c3ccccc3)cc2)CC1	-109.9*
COc1ccc2cc3cc(C(=O)NC(C)C)oc3nc2c1	-142.0*
CCC1CCC(NC(=O)Nc2cccc(OC)c2)CC1 (centres undefined)	-192.7*
CSc1cccc(NC(=O)c2sc3nc4n(c(=O)c3c2C)CCC4)c1	-130.8*
CCN(CC)c1ccc(/C=N/NC(=O)c2cccc(S(=O)(=O)N3CCOCC3)c2)c(O)c1	128.8
CCC(CC)NC(=O)c1cc2c(C)nn(Cc3ccccc3Cl)c2s1	70.5
O=C(/C=C/c1ccc([N+](=O)[O-])s1)N1CCCC1	-101.7*
CSc1cccc(NC(=O)c2cnn3ccccc23)c1	-99.9*
COc1ccc2cc(-c3cc(C(=O)O)c4ccccc4n3)ccc2c1	77.7
C=CCS/C(=N\n1cnc2ccccc2c1=O)N1CCCCC1	-86.1*
CC(=C/c1ccc(C(C)C)cc1)/C=N/NC(=O)c1ccncc1	-109.6*
CC(C)c1ccc(N(C(=O)c2csnn2)C(C(=O)NC(C)(C)C)c2ccncc2)cc1 (centres undefined)	-158.4*
C=C(C)C(=O)Nc1nnc(-c2cccs2)s1	-93.9*

From PubChem
